Screening results deposited in PubChem by National Center for Advancing Translational Sciences (NCATS).
Only a selection was taken, and hits are over-represented in it overall.
HTT-AS act: Primary qHTS for Identification of Small Molecule Activators of Huntingtin-Antisense Promoter Activity; HEK293 HTT-AS promoter firefly luciferase reporter, 24 h; response scale: percent change from vehicle, -100% = no light; 48,000 tested, 0.24% active; Potency, µM (highest dose often 57.5 µM), for the others: at the highest dose activity change, positive = activation, actives largely listed as activators; further: potency means the concentration at half of the fitted maximal effect; nearly all actives have a fitted effect of over 55% in size
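Firefly luciferase readout (Dual-Glo, 10 min RT) after 24 h, 37 °C compound exposure (final up to 57.5 uM) of HEK293 reporter cells cultured 24 h beforehand; PTC124 at 50 uM final as control inhibitor; activity scaled vehicle 0%, zero RLU -100%.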
TSG101-PTAP inh: qHTS Validation Assay for Inhibitors of HIV-1 Budding by Blocking the Interaction of PTAP/TSG101: Sytravon Library Screen; Fluorescence polarization, FITC-PTAP peptide/Tsg101, 20 min; Potency, µM (series often up to 115 µM), most hits filed as inhibitors; 44,000 tested, under 10 active; AID 1347069, 2019; further: potency means the concentration at half of the fitted maximal effect; 0% is about no effect
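The Tsg101 binding domain, at 10 uM final, is mixed with compound and a FITC peptide bearing the PTAP motif (50 nM final). After 20 min at r.t., polarization is measured; actives defined by CRC class, efficacy cut-off 60% inhibition.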
HTT prom inh: Primary qHTS for Identification of Small Molecule Inhibitors of Huntingtin Promoter Activity. HEK293 HTT promoter firefly luciferase reporter, 24 h. Potency, µM (highest dose often 57.5 µM), without a hit: at the highest dose activity change, negative = inhibition, hits mostly inhibitors. 48,000 tested, 0.93% active. AID 1508623, 2021; further: potency means the concentration at half of the fitted maximal effect; nearly all actives have a fitted effect of over 50% in size
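Firefly luciferase signal from promoter-reporter HEK293 cells was scaled between vehicle (0%) and zero RLU (-100%). Compounds were tested at final concentrations of up to 57.5 uM over 24 h at 37 degrees C. PTC124 at 50 uM final served as control inhibitor.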
GALK inh: qHTS Assay for Inhibitors of Human Galactokinase (GALK): NCGC Sytravon Library Screen | P51570 | recombinant GALK, Kinase-Glo ATP luminescence, 1 h | Potency, µM (top dose mostly 57.5 µM), inactives show at the top dose activity, negative = inhibition, actives largely listed as inhibitors | 44,000 tested, under 10 active;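 further: plate controls were full GALK reaction for no effect and reaction lacking GALK for full effect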
Target sequence (P51570 whole entry, looked up): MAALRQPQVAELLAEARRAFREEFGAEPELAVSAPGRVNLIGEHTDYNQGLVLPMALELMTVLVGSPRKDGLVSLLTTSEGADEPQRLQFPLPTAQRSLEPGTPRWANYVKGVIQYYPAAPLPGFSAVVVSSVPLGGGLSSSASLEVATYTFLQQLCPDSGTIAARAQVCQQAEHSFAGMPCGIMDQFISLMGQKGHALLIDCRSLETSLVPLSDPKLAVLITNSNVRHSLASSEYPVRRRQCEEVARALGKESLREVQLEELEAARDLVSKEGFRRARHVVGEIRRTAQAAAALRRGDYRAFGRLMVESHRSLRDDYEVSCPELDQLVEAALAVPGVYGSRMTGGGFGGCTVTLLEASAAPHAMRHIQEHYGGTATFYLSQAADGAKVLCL
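5 nM GALK with 35 µM ATP and 100 µM galactose in HEPES pH 8.0, MgCl2, NaCl, DTT, BSA; 1 h RT reaction, remaining ATP detected by Kinase-Glo Plus luminescence after 10 min; qHTS concentration series.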
B2AR arrestin ag: qHTS assay of beta-arrestin-biased ligands of beta2-adrenergic receptor: NCGC Sytravon Library Screen; Beta-2 adrenergic receptor (Homo sapiens), P07550; HTLA Tango cells, beta-arrestin recruitment, luciferase luminescence, 18 h; Potency, µM (doses to about 46.1 µM), most hits filed as activators; 44,000 tested, under 10 active; AID 1347077, 2019;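 further: potency means the concentration at half of the fitted maximal effect; 0% = DMSO and full agonism = EC100 isoproterenol or metaproterenol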
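Luminescence read-out: arrestin recruitment to recombinant beta2-AR releases tTA, inducing luciferase. Cells exposed 18 hr at 37 degrees C to up to 46 microM compound; %Activity from corrected signal, concentration-response curves classified by r2, magnitude and efficacy.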
NTMT1 inh: Primary qHTS for Inhibitors of N-terminal methyltransferase 1 (NTMT1): MTaseGlo Assay; NTMT1 MTase-Glo SAH luminescence, purified enzyme; N-terminal Xaa-Pro-Lys N-methyltransferase 1 (Homo sapiens), Q9BV86; AID 1645870, 2021; Potency, µM (highest dose often 114 µM), inactives show top-dose activity change, negative = inhibition, actives largely listed as inhibitors; 59,000 tested, 2.5% active;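 further: potency means the concentration at half of the fitted maximal effect; plate controls were DMSO vehicle for no effect and no enzyme for full effect; nearly all actives have a fitted effect of over 65% in size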
Target sequence (Q9BV86 whole entry, looked up): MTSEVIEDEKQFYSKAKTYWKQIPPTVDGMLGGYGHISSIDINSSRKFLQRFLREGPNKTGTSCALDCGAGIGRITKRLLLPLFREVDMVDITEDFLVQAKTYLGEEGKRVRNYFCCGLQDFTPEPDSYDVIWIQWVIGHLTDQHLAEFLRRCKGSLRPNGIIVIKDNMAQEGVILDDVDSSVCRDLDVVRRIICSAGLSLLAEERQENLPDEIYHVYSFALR
The depositor's hits bear a star; i = inactive; ? = inconclusive; . = no result shown; ! = not active in a repeat; [ ] = another dose, or the depositor's remark. The call rests on the fitted dose curve; in most records, active means well fitted curve in the direction sought with a large enough effect; inconclusive means small, poorly fitted or top-dose-only effect, or another doubt; inactive means no such curve, though single readings can be large; an effect the other way counts as inactive or inconclusive.

SMILES | HTT-AS act | TSG101-PTAP inh | HTT prom inh | GALK inh | B2AR arrestin ag | NTMT1 inh
CC(=O)Nc1cccc(-c2nc(-c3ccccc3)no2)c1 | 1.1µM* | i | 56% | -1% | i | -14%
COc1cc(Nc2nc(-c3ccncc3)nc3ccccc23)ccc1N1CCN(C)CC1 | . | . | . | . | . | 8.9µM*
CN1CCN(c2ccc(Nc3nc(-c4ccncc4)nc4ccccc34)cc2F)CC1 | . | . | . | . | . | 22µM*
O=C1NC(=O)/C(=C\c2ccc(-c3ccc(F)cc3O)o2)S1 | . | . | . | . | . | 28µM*
Cc1ccc(OCCn2c(CCNC(=O)OC(C)(C)C)nc3ccccc32)cc1 | . | . | . | . | . | 2%
CSc1ccc(/C=C/c2nc3ccccc3n2S(=O)(=O)c2cccc(Cl)c2)cc1 | -70% | i | ? | 13% | i | 6.3µM*
CCc1ccc(CN(Cc2cn[nH]c2-c2ccc(OC)cc2)C(=O)Nc2ccc(Br)cc2)cc1 | -58% | i | 14µM* | 0% | i | 3%
O=C([C@H](Cc1ccc(O[S+](=O)([O-])c2cccnc2)cc1)N[S+](=O)([O-])c1ccccn1)N1CCN(c2ccccc2)CC1 | . | . | . | . | . | 1%
NC(=O)[C@H](Cc1ccccc1)NC(=O)[C@H](CCCN=C(N)N)NC(=O)C12CC3CC(CC(C3)C1)C2 | . | . | . | . | . | 16%[12.6 µM]
Cc1cccc(NC(=O)c2ccc(F)c(S(=O)(=O)N3CCN(c4ccc(F)cc4)CC3)c2)c1 | -31% | i | ? | 3% | i | 7%
CCN1C(=O)c2ccccc2Sc2ccc(NC(=O)c3ccc(Cl)cc3)cc21 | -5% | i | -15%[11.5 µM] | 2% | i | -8%
N#Cc1ccc(O[C@@H]2c3ccccc3C[C@H]2N2CCC[C@@H](N)C2)c(Cl)c1 | . | . | . | . | . | -12%[57.5 µM]
Cn1cc(/C=C2\C(=O)Nc3cccnc32)c2ccccc21 | . | . | . | . | . | 45µM*
Cc1cc(Nc2cccc(Cl)c2)nc2ccc(NC(=O)c3cccnc3)cc12 | -60% | i | ? | -9% | i | ?
Cc1ccn2c(Nc3ccc4c(c3)OCCO4)c(-c3cccs3)nc2c1 | ? | i | 17% | -8% | i | 13µM*
Cc1ccc(S(=O)(=O)Nc2ccccc2C(=O)Nc2ccc(-c3ccccc3)cn2)cc1 | . | . | . | . | . | 2%[57.5 µM]
O=S(=O)(Nc1nc2ccccc2s1)c1ccc(NCc2ccc(Br)cc2O)cc1 | . | . | . | . | . | 28µM*
Fc1cccc(-c2ccc(Nc3nc(-c4ccncc4)nc4ccccc34)cc2F)c1 | . | . | . | . | . | 2%
Cc1ccccc1NS(=O)(=O)c1ccc2c(c1)NC(=O)CCS2 | -26% | i | -22% | -7% | i | 8%
O=C(Nc1ccc(-c2nc3ccccc3[nH]2)cc1)Nc1ccc2c(c1)CCCO2 | . | . | . | . | . | 12%
COC(=O)c1c(NC(=O)CCCOc2ccc(C)cc2)sc2c1C(C(=O)OC)CC2 (stereo not given) | -14% | i | -11% | -23% | i | 18µM*
CC(=O)O[C@H]1CC[C@@]2(CI)C(=CC[C@@H]3[C@@H]2CC[C@]2(C)[C@@H]([C@H](C)CCCC(C)C)CC[C@@H]32)C1 | . | . | . | . | . | -3%[12.6 µM]
O=C(C[C@@H]1C/C=C\CCC(=O)O[C@H](c2ccccc2)CNC1=O)NCc1ccc(Cl)cc1 | . | . | . | . | . | 17%
C[N+]1(CC2COC(c3ccccc3)(C3CCCCC3)O2)CCCCC1 (stereo not given) | 1% | . | 4% | . | . | 16µM*
CC(C)N(CCC(=O)c1ccc2ccccc2c1)Cc1ccccc1 | . | . | . | . | . | 50µM*
SMILES | HTT-AS act | TSG101-PTAP inh | HTT prom inh | GALK inh | B2AR arrestin ag | NTMT1 inh
CN[C@@H](C)C(=O)N[C@H]1CCCC[C@H]2CC[C@@H](C(=O)N[C@@H](c3ccccc3)c3cn(CCCCc4ccc(CCCCn5cc([C@@H](NC(=O)[C@@H]6CC[C@@H]7CCCC[C@H](NC(=O)[C@H](C)NC)C(=O)N76)c6ccccc6)nn5)cc4)nn3)N2C1=O | -2% | . | 8% | . | . | 28µM*!
COc1ccc(-c2nc3c4ccccc4n(CC(=O)N4CCN(c5ccc(F)cc5)CC4)c(=O)n3n2)cc1 | -3% | i | -2% | 7% | i | 89µM*
CCS(=O)(=O)c1ccc(C(=O)N2CCN(c3nc4c(OC)ccc(C)c4s3)CC2)cc1 | -37% | i | ? | 0% | i | -3%
COC(=O)c1ccc(O)c2ncc(NC3CCNCC3)cc12 | . | . | . | . | . | -1%
c1ccc(Cn2c(-c3ccc(OCC(C4CCNCC4)n4c(-c5ccccc5)nc5ccccc54)cc3)nc3ccccc32)cc1 (stereo not given) | . | . | . | . | . | 28µM*
CC(C)=CC[C@@H](O)C1=CC(=O)c2c(O)ccc(O)c2C1=O | -68% | . | ? | . | . | 50µM*!
COC(=O)c1cc2sccc2n1CC(=O)Nc1cc(Cl)ccc1OC | -85% | i | 28µM* | 2% | i | 19%
CN(C)CCCOc1ccc(-c2ccc3ncc4c(c3c2)n(C2CCOCC2)c(=O)n4C)cn1 | . | . | . | . | . | 0%[57.5 µM]
Cc1[nH]c(C=C2C(=O)Nc3ccc(S(=O)(=O)N(C)c4cccc(Cl)c4)cc32)c(C)c1C(=O)N1CCN(C)CC1 | -15% | . | -19% | . | . | 4%[57.5 µM]
COc1cc(Cl)c(NS(=O)(=O)c2ccc3c(c2)CC(C)N3C(=O)C2CCC2)c(OC)c1 (stereo not given) | -87% | i | 8.9µM* | 3% | i | 1%
COc1ccc(Oc2cc(NCCC(F)(F)F)c3ncc(-c4ccc(C(=O)NC5CC5)c(C)c4)n3n2)c(F)c1F | . | . | . | . | . | 11%
CC[C@H](c1ccc(O)cc1)[C@@H](CC)c1ccc(O)cc1 | -28% | . | -17% | . | . | 11µM*
N#Cc1ccc(-c2nc(NCc3ccc(-c4ccnc(C(F)(F)F)c4)cc3)c3ccccc3n2)cc1 | . | . | . | . | . | 8%
COc1cc(OC)c(NS(=O)(=O)c2ccc3c(c2)NC(=O)CCS3)cc1Cl | -49% | i | 28µM* | 0% | i | 14%
COc1ccc(C2COc3cc(O)ccc3C2)c(O)c1 (stereo not given) | . | . | . | . | . | 9%[57.5 µM]
O=C1NC(=O)/C(=C/c2ccc(-c3ccc(F)cc3O)o2)S1 | . | . | . | . | . | 35µM*
